# This is a sample that favours compounds with a hit; in the whole collection about 4% have one here.
# Caspase-1 inhib: caspase-1 (human) inhibition, allosteric or competitive; P29466; Caspase-1 enzyme, Ac-WEHD-AFC fluorogenic rate; Potency, µM (doses to about 57.5 µM), most hits filed as inhibitors; 75,000 compounds, 0.03% hits
# Target sequence (P29466 120-297 limits assumed): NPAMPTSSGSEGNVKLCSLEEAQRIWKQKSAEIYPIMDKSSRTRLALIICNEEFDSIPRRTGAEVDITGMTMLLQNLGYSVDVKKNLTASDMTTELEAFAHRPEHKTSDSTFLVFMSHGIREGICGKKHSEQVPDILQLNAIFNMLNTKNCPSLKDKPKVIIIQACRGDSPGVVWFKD
# Target sequence (P29466 317-404 limits assumed): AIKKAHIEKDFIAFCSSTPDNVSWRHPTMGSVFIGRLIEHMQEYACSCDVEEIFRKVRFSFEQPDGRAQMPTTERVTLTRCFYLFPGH
# HEK293 cAMP ctrl: counter-screen for TSHR agonists: cAMP increase in parental HEK293; parental HEK293 CNG cAMP sensor, membrane potential fluorescence; Potency, µM (series often up to 57.1 µM), usual class: activators; 73,000 compounds, 2.5% hits; AID 938; also: nearly all actives have a fitted effect of over 55% in size
#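 Parental HEK 293 cells stably expressing a modified CNG channel (no TSHR) report cAMP rise as membrane depolarization. Membrane potential dye with 100 uM RO 20-1724 was loaded for 60 min at room temperature, then compound added for 30 min; fluorescence read at 590 nm.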
# TSHR ag: activates the human thyroid stimulating hormone receptor. Potency, µM (highest dose often 57.1 µM), usual class: activators. HEK293-CNG-TSHR cells (CNG channel as cAMP sensor), membrane potential dye, cAMP. 73,000 compounds, 0.48% hits. P16473; active = well fitted activation curve with a large enough effect in the main read-out, with a control signal flat, not every such curve was filed as active; inconclusive = small, poorly fitted or top-dose-only effect, or a change in a side signal; inactive = no such curve, though single readings can be large or run the other way; reference of the percent scale not stated here;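 also: the control signal comes from parental cells without the receptor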
#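 cAMP rise detected as CNG-channel membrane depolarization by fluorescent dye (emission 590 nm), 30 min after compound, following 60 min dye loading containing 100 uM RO 20-1724 at room temperature. Cells: TSHR/CNG HEK 293, with parental CNG HEK 293 as control.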
# PK Bst: modulators of Bacillus stearothermophilus pyruvate kinase | purified pyruvate kinase, luminescence ATP production; ribose 5-phosphate activator present at AC10 | Potency, µM | 51,000 compounds, 1.2% hits; in the data active = potency below about 11 µM; inconclusive = mostly about 12 µM to 25 µM;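 the screen sought inhibitors and activators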
# GBA activity: modulators of human glucocerebrosidase | AID 360 | Potency, µM | P04062 | 48,000 compounds, 1.1% hits | purified enzyme, resorufin glucoside fluorescence (screen aimed at inhibitors), 20 min; in the data active = potency below about 15 µM; inconclusive = mostly about 16 µM to 33 µM;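 also: the screen sought inhibitors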
#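 Normal human glucocerebrosidase (0.2 nM final) was assayed with resorufin β-D-glucopyranoside (30 uM final) in 50mM citric acid/KH2PO4, 10mM sodium taurocholate, 0.01% tween-20, pH 5.9. Compounds were titrated; fluorescence (Ex 548, Em 600) read after 20 min at RT.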
# Casp7 inh: caspase-7 (human) inhibition, allosteric or competitive | Potency, µM (series often up to 57.5 µM), usual class: inhibitors | P55210 | recombinant caspase-7, Ac-DEVD-AFC fluorescence rate | 75,000 compounds, 0.02% hits; active = well fitted inhibition curve with a large enough effect in the main read-out, with a control signal flat, not every such curve was filed as active; inconclusive = small, poorly fitted or top-dose-only effect, or a change in a side signal
# Target sequence (P55210 24-198 limits assumed): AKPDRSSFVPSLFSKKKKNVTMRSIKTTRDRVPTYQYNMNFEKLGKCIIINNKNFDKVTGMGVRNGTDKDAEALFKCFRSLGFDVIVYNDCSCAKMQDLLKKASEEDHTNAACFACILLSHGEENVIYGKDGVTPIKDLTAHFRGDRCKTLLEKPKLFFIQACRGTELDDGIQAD
# Target sequence (P55210 207-303 limits assumed): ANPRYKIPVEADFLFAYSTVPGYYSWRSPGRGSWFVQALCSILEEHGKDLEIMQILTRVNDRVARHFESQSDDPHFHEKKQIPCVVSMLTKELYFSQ
# A number is an active result; i = inactive; ? = inconclusive; nt = not tested or not shown; [ ] = another dose, or the depositor's remark. Unless noted, calls follow the shape of the dose curve; as a rule, active = well fitted curve in the direction sought with a large enough effect; inconclusive = small, poorly fitted or top-dose-only effect, or another doubt; inactive = no such curve, though single readings can be large; an effect the other way counts as inactive or inconclusive.
SMILES,Caspase-1 inhib,HEK293 cAMP ctrl,TSHR ag,PK Bst,GBA activity,Casp7 inh
C=C(CO)C1Cc2c(ccc3c2OC2COc4cc(OC)c(OC)cc4C2C3=O)O1 (stereo unspecified),i,nt,nt,nt,nt,i
COc1ncc2nc(CCc3ccccc3)c(=O)n(Cc3cccs3)c2n1,i,10µM,?,nt,nt,i
O=S1(=O)C=C(Sc2nc3ccccc3s2)c2ccccc21,i,i,i,i,10.6,i
c1ccc(-c2cc3c(ccc4nonc43)nn2)cc1,i,?,?,nt,nt,i
CC(C)CCn1cnc2c(c1=O)c1nc3ccccc3nc1n2Cc1ccc2c(c1)OCO2,i,i,i,i,6.1,i
CCOC(=O)c1cnc(N(C)C)nc1SC(=N)N,i[11.5 µM],i[11.4 µM],i[11.4 µM],nt,nt,i[11.5 µM]
CC(C)c1ccc(Cn2ccc3c4c(N)nc(NC5CC5)nc4ccc32)cc1,i,i,?,nt,nt,i
O=C1C=C(NCc2ccco2)C2(CCCCC2)O1,i,?,?,nt,nt,i
CC1CCC2C(=O)N3C(CCC(C)C3c3ccc(-c4ccco4)cc3)C(=O)N2C1c1ccc(-c2ccco2)cc1 (stereo unspecified),i[11.5 µM],i[11.4 µM],i[11.4 µM],nt,nt,i[11.5 µM]
COc1ccccc1CN(C(=O)c1ccco1)C(C(=O)NC1CCCC1)c1ccncc1 (stereo unspecified),i,?,?,i,i,i
NC(=O)C/C=C\CC(N)=O,i[11.5 µM],i[11.4 µM],i[11.4 µM],nt,nt,i[11.5 µM]
C[C@@]12CCC(=O)C=C1CC[C@H]1[C@@H]2[C@@H](O)C[C@]2(C)[C@@H]1CC[C@@]2(O)C(=O)CO,i[11.5 µM],i[11.4 µM],i[11.4 µM],nt,nt,i[11.5 µM]
CC(C)CO/N=C1/C[C@@H](O)[C@@H](O)[C@@H]2[C@@H]3C(=O)N(c4cccc(Oc5ccccc5)c4)C(=O)[C@H]3CC[C@H]12,i[11.5 µM],i[11.4 µM],i[11.4 µM],nt,nt,i[11.5 µM]
Cc1cc(C)n(-c2nc3ccccc3nc2Nc2ccc3c(c2)OCO3)n1,?,i,i,nt,nt,?
Cc1cc(C)cc(C(=O)N(C)[C@H](Cc2ccc(-c3ccccc3)cc2)C(=O)N[C@@H](Cc2c[nH]c3ccccc23)C(=O)O)c1,i,i,i,nt,nt,32µM
COC(=O)c1ccc(Nc2nc(C)cc(=O)[nH]2)cc1,i,12.6µM,?,i,?,i
COc1ccc(-c2cc(C(F)F)n3ncc(C(=O)NCC4CCCO4)c3n2)cc1 (stereo unspecified),nt,7.9µM,?,nt,nt,?
CCOC(=O)C(NC(=O)c1ccc(OC)cc1)(OCC1(CC)COC1)C(F)(F)F (stereo unspecified),i,i,7.9µM,i,i,i
Brc1ccc(-c2cnnc(N3CCCC3)n2)cc1,nt,nt,nt,2.4,nt,nt
C[C@@H]1C(=O)O[C@@H]2C[C@@]34[C@H]5C[C@@H](C(C)(C)C)[C@@]36[C@@H](OC(=O)[C@@H]6O)O[C@]4(C(=O)O5)[C@@]12O,nt,i,i,nt,nt,nt
CC(C)=CCC(C)(C)C1OCCN1C(=O)Nc1ccccc1 (stereo unspecified),i,i,10µM,i,nt,i
O=C(NC1CCCCC1)N(Cc1ccccc1)Cc1ccco1,i,15.8µM,?,nt,nt,i
CCCS(=O)(=O)O,i[11.5 µM],i[11.4 µM],i[11.4 µM],nt,nt,i[11.5 µM]
CCn1c(SCc2nc(-c3ccccc3)no2)nc2ccccc21,i,i,31.6µM,nt,nt,i
Cn1c(NC(=O)c2cc(-c3ccc4c(c3)OCO4)nc3ccccc23)cc(=O)n(C)c1=O,i,i,i,4.1,i,i
SMILES,Caspase-1 inhib,HEK293 cAMP ctrl,TSHR ag,PK Bst,GBA activity,Casp7 inh
FC(F)(F)c1ccccc1-c1ccc2ncnc(NCc3cccs3)c2c1,i,10µM,?,nt,nt,i
CCCC(c1nnnn1Cc1cccs1)N1CCN(c2ccc(OC)cc2)CC1 (stereo unspecified),i,?,?,i,i,i
CCOC(=O)C1C(=O)NC(N2CCCCC2)=NC1c1ccccc1 (stereo unspecified),i,i,i,i,i,i
COc1ccc(N2CCN(Cc3nc(N)nc(Nc4ccc(C)c(Cl)c4)n3)CC2)cc1,i,i,i,i,4,i
COC(=O)[C@@]1(Cc2ccccc2)[C@H]2c3cc(C(=O)N(C)C)n(Cc4ccc(O)c(OC)c4)c3C[C@H]2CN1C(=O)c1ccccc1,i,25µM,?,nt,nt,i
CCC(C)(C)NC(=O)C(c1ccccc1F)N(Cc1ccco1)C(=O)c1csnn1 (stereo unspecified),i,i,i,i,i,i
CCOC(=O)CSc1nnc(-c2ccccc2NC(=O)c2ccccc2)o1,i,?,?,i,8.26,i
COc1ccc(CNc2n[nH]c(NCc3ccc(OC)c(OC)c3)n2)cc1OC,i,i,i,i,i,i
CCOC(=O)CN(C(=O)Cn1nnc2ccccc21)C(C(=O)NCCOC)c1ccccc1 (stereo unspecified),i,i,i,i,i,i
COc1cc(/C=C\C(=O)N2CCCCC2=O)cc(OC)c1OC,nt,i,i,nt,nt,nt
Cc1ccc(S(=O)(=O)n2ccnc2)cc1C,i,20µM,?,nt,nt,i
Brc1ccc(-c2cnc(-c3cccs3)o2)cc1,i,?,?,1.3,i,i
CC(C)Cn1c(SCC(=O)c2ccc(Cl)s2)nnc1-c1ccco1,i,20µM,?,i,i,i
CN(C)CCC(=O)[C@@]1(O)CC[C@H]2[C@H]3CC=C4C[C@@H](O)CC[C@]4(C)[C@H]3CC[C@]21C,i[11.5 µM],i[11.4 µM],i[11.4 µM],nt,nt,i[11.5 µM]
CC(=O)NC(Cc1ccc(F)cc1)C(=O)NC1CCN(c2nnnn2-c2ccccc2)CC1 (stereo unspecified),i,i,i,i,5.8,i
COC(=O)c1ccc(C)c(NC(=O)C2COc3ccccc3O2)c1 (stereo unspecified),i,i,i,i,i,i
COc1ccc(-c2cc(C(F)F)n3ncc(C(=O)N4CCN5CCCC5C4)c3n2)cc1 (stereo unspecified),nt,16µM,?,i,nt,?
c1ccc(-c2nnc(-c3ccccn3)nn2)nc1,i,i,i,7.06,i,i
Nc1nc(-c2ccc(Cl)cc2)nn1C(=O)c1cccnc1,i,i,i,i,i,i
COc1ccc2c(Cc3c4ccccc4cc4ccccc34)cncc2c1O,?,i[11.4 µM],i[11.4 µM],nt,nt,?
Cc1ccccc1-c1cncnc1NCc1cccs1,i,16µM,?,nt,nt,i
CN(C)CCNC(=O)c1ccc(Cc2nc3ccccc3[nH]2)cc1,i,i,i,nt,nt,i
O=c1/c(=C/c2ccco2)sc2nc(-c3ccccc3Br)nn12,i,i,i,i,i,i
Cc1ccc2c(c1)[C@H]1OCC[C@H]1[C@@H](c1ccncc1)N2,i,i,i,nt,nt,i
CN(C)c1oc(-c2ccc(OCc3ccccc3)cc2)nc1C#N,i,i,i,2.77,i,i
COc1cccc(OCCn2cc(C(=O)c3ccco3)c3ccccc32)c1,i,?,?,i,i,i
CC1CCCCC1NC(=O)C1CCN(S(=O)(=O)N2CCC3(CC2)OCCO3)CC1 (stereo unspecified),i,i,i,i,i,i
